# The list is not random: actives were taken first. Their share in the collection is about 3.9%.
# FBA Mtb inh – Mtb FBA enzyme inhibitors, primary screen, biochemical, fluorescence, strain H37Rv. Fructose-bisphosphate aldolase (Mycobacterium tuberculosis (strain ATCC 25618 / H37Rv)), …. purified M. tuberculosis FBA, fluorescence read-out. inhibition, % at 1 µM. actives 2.3% (n = 360,000); in the data active = inhibition above about 27%;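 note: 0% = vehicle and 100% = reference inhibitor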
# Target sequence (P9WQA3 whole entry, looked up): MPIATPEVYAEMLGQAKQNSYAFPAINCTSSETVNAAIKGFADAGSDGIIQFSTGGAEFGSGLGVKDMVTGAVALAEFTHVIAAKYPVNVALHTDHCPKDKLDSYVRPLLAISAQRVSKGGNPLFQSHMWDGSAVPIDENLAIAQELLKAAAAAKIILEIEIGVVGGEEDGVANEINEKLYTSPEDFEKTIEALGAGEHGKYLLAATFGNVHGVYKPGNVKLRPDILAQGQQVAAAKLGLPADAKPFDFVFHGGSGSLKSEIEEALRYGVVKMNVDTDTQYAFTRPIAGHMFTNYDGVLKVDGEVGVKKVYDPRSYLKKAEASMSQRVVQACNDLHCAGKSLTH
# BH1578 lux ind – inducers of Vibrio cholerae quorum light production without autoinducers, primary screen, BH1578 luxS cqsA deficient, single point; V. cholerae BH1578 lux reporter, luminescence, 6 h; activation, % at 18.7 µM; actives 0.16% (n = 350,000); AID 588436, 2011; in the data active = activation mostly above about 9.7%, no sharp cut-off
# GDH-TPI inh – GDH-TPI coupling enzyme inhibitors, primary screen, artefact control for M. tuberculosis FBA inhibitor project, biochemical, absorbance, full deck; actives 1.2% (n = 360,000); GDH-TPI coupled enzyme counterscreen, NADH absorbance; inhibition, % at 4.8 µM; in the data active = inhibition above about 30%;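 note: 0% = DMSO wells and 100% = wells lacking the enzyme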
# PrPC TRFRET – inhibitors of human cell surface prion protein PrPC, primary screen, cell-based, TR-FRET; Major prion protein (Homo sapiens), P04156; TR-FRET read-out; inhibition, % at 13.8 µM; actives 0.43% (n = 370,000); AID 720596, 2013; in the data active = inhibition above about 24%; note: 0% = median of the test wells and 100% = reference compound wells
# 3CLpro inhibitor – SARS-CoV 3CLpro protease inhibitors, primary screen, biochemical, quenched FRET. recombinant SARS-CoV 3CLpro, quenched FRET peptide cleavage. inhibition, % at 6 µM. actives 0.14% (n = 290,000). AID 1706, 2009. Replicase polyprotein 1ab (Severe acute respiratory syndrome coronavirus), P0C6X7; in the data active = inhibition above about 12%
# * = called active by the depositor; i = inactive; x = not tested or not shown; + = active, no number.
SMILES,FBA Mtb inh,BH1578 lux ind,GDH-TPI inh,PrPC TRFRET,3CLpro inhibitor
CCOC(=O)c1oc2nc3c(cc2c1N)CCCC3,25.5,0.6,-10.3,-5.5,2.7
O=C(COc1ccc2c3c(c(=O)oc2c1)CCCC3)NCc1cccnc1,7.3,-0.3,0.0,7.0,0.5
CCCCn1c(N)c(N(CCOC)C(=O)COC(=O)c2ccccc2NCCO)c(=O)[nH]c1=O,124.4*,-1.9,11.8,0.9,x
COc1ccc2c(c1OC)C(=O)OC2CC(=O)c1ccc(N(C)C)cc1 (stereo not drawn),-7.6,-0.2,30.8*,-7.3,-7.0
COC(=O)C1=C(C)N(C)C(=NCc2cccc(C(F)(F)F)c2)NC1c1ccc(C(F)(F)F)cc1 (stereo not drawn),x,x,x,-3.8,x
CCc1ccc2[nH]c(=O)c(C(c3nnnn3Cc3ccccc3)N3CCOCC3)cc2c1 (stereo not drawn),2.4,i,16.5,1.9,-3.2
CN(C)c1ccc(C(=O)Nc2ccc(S(=O)(=O)Nc3nccs3)cc2)cc1,3.8,i,38.0*,5.2,-1.9
CC(C)(C)NC(=O)CCN(/N=C/c1ccncc1)C1=NS(=O)(=O)c2ccccc21,0.0,1.2,16.4,8.0,-2.7
Nc1nc2nc(-c3ccc(Cl)cc3)cc(C(F)(F)F)n2n1,+,1.7,0.9,x,5.3
OCCNC(=S)Nc1cc(Cl)cc(Cl)c1,0.9,-0.6,-16.1,-1.5,-1.8
COc1ccc(NC(=O)C2CCN(S(=O)(=O)c3ccc(Cl)c(C(F)(F)F)c3)CC2)cn1,-1.7,0.2,-0.9,-1.3,x
Fc1ccc(-c2nc3nc4ccccc4nc3n2Cc2ccco2)cc1,-2.7,-6.2,39.8*,-15.4,-7.5
Cc1cccc(Oc2ccc(NC(=O)C3=CC=CN4CCS(=O)(=O)N=C34)cc2)c1,-3.1,0.9,8.6,-15.7,x
CC(=O)N1c2cc3ccccc3cc2N(C(C)=O)c2cc3ccccc3cc21,7.2,i,12.1,-4.5,x
CS(=O)(=O)c1ccc2nc(NC(=O)c3ccco3)sc2c1,-2.4,-0.3,46.0*,-9.0,-6.8
CN(Cc1ccc(Cl)cc1)C(=O)c1ccccc1SCC(=O)N1CCCC1,0.7,i,-2.1,3.2,x
Cc1ccc(NC(=O)C2CCCN(S(=O)(=O)c3c(C)noc3/C=C/N(C)C)C2)c(C)c1 (stereo not drawn),-1.7,i,35.9*,-4.2,-0.3
Cc1cc(NC(=O)CSc2nc(C(C)(C)C)nc3ccccc23)no1,-2.3,-0.5,4.1,1.1,2.1
O=C(Nc1ccc2ccccc2n1)c1ccccc1Br,-2.3,-0.3,1.1,5.0,1.8
COc1cc(OCc2ccccc2)c2c(CCC(=O)O)cc(=O)oc2c1,+,-1.1,21.6,10.5,x
O=C(Nc1ccc(N2C(=O)CC(c3ccccc3)C2=O)c(Cl)c1)c1ccccn1 (stereo not drawn),x,x,x,8.2,x
COc1cccc(OCCn2c(C)c(/C=N/n3cnnc3)c3ccccc32)c1,-0.2,i,33.6*,-1.1,0.1
COc1cc2cc(CN(CCO)C(=O)c3cccs3)c(=O)[nH]c2cc1OC,14.5,-2.0,37.2*,1.0,4.6
Cc1cc(NC(=O)c2cc(-c3ccc(C)c(C)c3)nc3ccccc23)no1,22.4,0.1,4.1,-5.5,-3.3
CCc1nc2c(OCC(=O)c3ccc(F)cc3)cccn2c1N(C)C(=O)c1cccs1,1.8,0.3,15.0,0.0,x
SMILES,FBA Mtb inh,BH1578 lux ind,GDH-TPI inh,PrPC TRFRET,3CLpro inhibitor
COc1ccc(-c2cc(C)no2)cc1S(=O)(=O)Nc1ccccc1,139.2*,-0.3,-2.4,3.3,10.7
CCNC(=S)NNC(=O)c1cccn(Cc2ccc(Cl)cc2Cl)c1=O,10.6,-1.3,32.0*,-5.6,-2.4
Cc1cc(=O)oc2cc(OC(=O)c3nn(C(C)C)c(=O)c4ccccc34)ccc12,+,-0.2,14.4,-3.5,0.1
O=C(N/N=C/c1ccc([N+](=O)[O-])cc1)c1ccc2nc[nH]c2c1,-2.6,i,37.4*,-48.3,0.6
COc1ccc(CCn2c(=N)c(C(=O)NCCN3CCOCC3)cc3c(=O)n4ccccc4nc32)cc1OC,-1.7,-0.4,5.0,-50.7,-7.3
N=c1c(C(=O)NCC2CCCO2)cc2c(=O)n3ccccc3nc2n1Cc1ccc(Cl)cc1 (stereo not drawn),+,-0.2,0.0,-46.8,1.2
Cc1ccc(-c2cc(C(=O)n3cnc4ccccc43)c3ccccc3n2)cc1C,50.5*,0.5,7.9,1.6,-3.1

# Bioassay records (PubChem BioAssay)
